In PubChem BioAssay (NCI):
This is part of a sample that, as a whole, favours compounds with a hit. Of some 83,000 tested, about 20% had one in any assay.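 The test compound was applied at a single concentration to cells in 96-well plates for 48 hours, and percent growth was recorded.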 Calls of active or inactive are those of the source. How the source made its calls: active means growth percent below 10; inactive means the rest.

Experiments:
Assay in all cases: NCI-60 one-dose screen, 48 h (100 = growth as untreated, 0 = no growth, -100 = all killed)
NCI-H23 lung = conditions: 10 µM unless noted
NCI-H322M lung = conditions: 10 µM unless noted
HOP-62 NSCLC = conditions: 10 µM unless noted
NCI-H460 lung = conditions: 10 µM unless noted
NCI-H522 lung = conditions: 10 µM
A549/ATCC NSCLC = conditions: 10 µM unless noted
786-0 renal = conditions: 10 µM unless noted
COLO 205 colon = conditions: 10 µM unless noted
DU-145 prostate = conditions: 10 µM unless noted
K-562 leukemia = conditions: 10 µM unless noted
MALME-3M melanoma = conditions: 10 µM unless noted
MDA-MB-231 breast = conditions: 10 µM unless noted
RXF 393 renal = conditions: 10 µM unless noted
SF-268 CNS = conditions: 10 µM unless noted
SF-295 CNS = conditions: 10 µM unless noted
SF-539 CNS = conditions: 10 µM unless noted
UACC-257 melanoma = conditions: 10 µM unless noted
M14 melanoma = conditions: 10 µM unless noted

Measured: growth

CCOC(=O)c1c(Cl)c2c(n1Cc1ccc(OC)cc1)-c1oncc1CCC2
inactive: NCI-H23 lung 86.5% | NCI-H322M lung 95.2% | HOP-62 NSCLC 98.4% | NCI-H460 lung 95.1% | NCI-H522 lung 95.4% | A549/ATCC NSCLC 86.1% | 786-0 renal 90.4% | COLO 205 colon 93.2% | DU-145 prostate 118% | K-562 leukemia 92.1% | MALME-3M melanoma 119% | MDA-MB-231 breast 77.2% | RXF 393 renal 80.5% | SF-268 CNS 95.9% | SF-295 CNS 99% | SF-539 CNS 93.3% | UACC-257 melanoma 96.1% | M14 melanoma 108%

CCOC(=O)c1c(-c2cc(OC)c(OC)c(OC)c2)csc1N
inactive: NCI-H23 lung 92.9% | NCI-H322M lung 99.4% | HOP-62 NSCLC 80% | NCI-H460 lung 104% | NCI-H522 lung 79.6% | A549/ATCC NSCLC 96.9% | 786-0 renal 112% | COLO 205 colon 90.7% | DU-145 prostate 101% | K-562 leukemia 45.5% | MALME-3M melanoma 92.1% | MDA-MB-231 breast 105% | RXF 393 renal 93.2% | SF-268 CNS 94.5% | SF-295 CNS 65.4% | SF-539 CNS 94.7% | UACC-257 melanoma 104% | M14 melanoma 89.8%

COC(=O)C1C2CC3c4[nH]c5cc(OC)ccc5c4CCN3CC2CC(OC2CCCCO2)C1OC (stereo not drawn)
inactive: NCI-H23 lung 98.9% | NCI-H322M lung 102% | HOP-62 NSCLC 108% | NCI-H460 lung 107% | NCI-H522 lung 93.6% | A549/ATCC NSCLC 95.7% | 786-0 renal 101% | COLO 205 colon 109% | DU-145 prostate 111% | K-562 leukemia 95.2% | MALME-3M melanoma 104% | MDA-MB-231 breast 96.8% | RXF 393 renal 104% | SF-268 CNS 101% | SF-295 CNS 102% | SF-539 CNS 97.6% | UACC-257 melanoma 98.6% | M14 melanoma 103%

Cc1nc(-c2ccccc2)cc2c(O)c(C(=O)N/N=C/Cc3ccccc3)[nH]c(=O)c12
inactive: NCI-H23 lung 100% | NCI-H322M lung 107% | HOP-62 NSCLC 104% | NCI-H460 lung 102% | NCI-H522 lung 91.1% | A549/ATCC NSCLC 105% | 786-0 renal 103% | COLO 205 colon 111% | DU-145 prostate 113% | K-562 leukemia 76.6% | MALME-3M melanoma 116% | MDA-MB-231 breast 113% | RXF 393 renal 127% | SF-268 CNS 103% | SF-295 CNS 117% | SF-539 CNS 103% | UACC-257 melanoma 94.5% | M14 melanoma 106%

N#CC1=C(N)Oc2cc(N)ccc2C1c1ccc(F)cc1 (stereo not drawn)
inactive: NCI-H23 lung 81.6% | NCI-H322M lung 82.6% | HOP-62 NSCLC 69.6% | NCI-H460 lung 100% | NCI-H522 lung 54.1% | A549/ATCC NSCLC 74.2% | 786-0 renal 86.6% | COLO 205 colon 82.9% | DU-145 prostate 93.1% | K-562 leukemia 24.8% | MALME-3M melanoma 71.9% | MDA-MB-231 breast 83.4% | RXF 393 renal 74.9% | SF-268 CNS 81.9% | SF-295 CNS 72.2% | SF-539 CNS 83.6% | UACC-257 melanoma 95.6% | M14 melanoma 51.1%

CCOC(=O)c1c(Cl)c2c(n1Cc1cc(OC)cc(OC)c1)-c1oncc1CCC2
active: COLO 205 colon -51.8% | K-562 leukemia 9.73% | SF-295 CNS 6.63% | SF-539 CNS 7.36%
inactive: NCI-H23 lung 44.1% | NCI-H322M lung 55.7% | HOP-62 NSCLC 39.7% | NCI-H460 lung 12.8% | NCI-H522 lung 28.9% | A549/ATCC NSCLC 28.1% | 786-0 renal 43% | DU-145 prostate 21.5% | MALME-3M melanoma 22.6% | MDA-MB-231 breast 35.5% | RXF 393 renal 21.7% | SF-268 CNS 50.5% | UACC-257 melanoma 72.4% | M14 melanoma 12.7%

CCN1C(=O)C2(Nc3ccccc3S2)c2cc(C)ccc21 (stereo not drawn)
inactive: NCI-H23 lung 111% | NCI-H322M lung 96.2% | HOP-62 NSCLC 89.7% | NCI-H460 lung 109% | NCI-H522 lung 86.8% | A549/ATCC NSCLC 95.7% | 786-0 renal 113% | COLO 205 colon 97% | DU-145 prostate 101% | K-562 leukemia 108% | MALME-3M melanoma 84.1% | MDA-MB-231 breast 105% | RXF 393 renal 93.7% | SF-268 CNS 98.2% | SF-295 CNS 101% | SF-539 CNS 94.4% | UACC-257 melanoma 101% | M14 melanoma 92.6%

CN1CCC(OC2c3ccccc3CCc3ccccc32)CC1
inactive: NCI-H23 lung 94.6% | NCI-H322M lung 92.8% | HOP-62 NSCLC 93.8% | NCI-H460 lung 106% | NCI-H522 lung 96.7% | A549/ATCC NSCLC 96.2% | 786-0 renal 103% | COLO 205 colon 99.1% | DU-145 prostate 107% | K-562 leukemia 96.8% | MALME-3M melanoma 102% | MDA-MB-231 breast 74.8% | RXF 393 renal 89.2% | SF-268 CNS 89.5% | SF-295 CNS 88.6% | SF-539 CNS 102% | UACC-257 melanoma 92.6% | M14 melanoma 103%

Cc1ccc(C2SCC(=O)N2NC(=O)c2[nH]c3ccc(F)cc3c2-c2ccccc2)cc1 (stereo not drawn)
inactive: NCI-H23 lung 86.6% | NCI-H322M lung 111% | HOP-62 NSCLC 109% | NCI-H460 lung 92.2% | NCI-H522 lung 67.8% | A549/ATCC NSCLC 74.1% | 786-0 renal 105% | COLO 205 colon 104% | DU-145 prostate 106% | K-562 leukemia 75.8% | MALME-3M melanoma 91.6% | MDA-MB-231 breast 86.4% | RXF 393 renal 78.7% | SF-268 CNS 93.4% | SF-295 CNS 92.4% | SF-539 CNS 97.6% | UACC-257 melanoma 86.9% | M14 melanoma 109%

COc1cccc(C2CC(=O)Nc3cc4c(cc32)OCO4)c1OC (stereo not drawn)
inactive: NCI-H23 lung 92.3% | NCI-H322M lung 88.3% | HOP-62 NSCLC 98.2% | NCI-H460 lung 102% | NCI-H522 lung 87.4% | A549/ATCC NSCLC 89.8% | 786-0 renal 114% | COLO 205 colon 107% | DU-145 prostate 103% | K-562 leukemia 83.1% | MALME-3M melanoma 93.1% | MDA-MB-231 breast 97.3% | RXF 393 renal 87% | SF-268 CNS 101% | SF-295 CNS 84.9% | SF-539 CNS 88.5% | UACC-257 melanoma 99.4% | M14 melanoma 115%

COc1cc(/C=C2\C(=O)Nc3ccccc32)cc(OC)c1O
active: NCI-H522 lung 8.78% | K-562 leukemia 7.58%
inactive: NCI-H23 lung 66.4% | NCI-H322M lung 96% | HOP-62 NSCLC 64.4% | NCI-H460 lung 40.1% | A549/ATCC NSCLC 67.9% | 786-0 renal 83.2% | COLO 205 colon 112% | DU-145 prostate 92.5% | MALME-3M melanoma 118% | MDA-MB-231 breast 63.1% | RXF 393 renal 71.3% | SF-268 CNS 78.3% | SF-295 CNS 60.6% | SF-539 CNS 68.8% | UACC-257 melanoma 62.6% | M14 melanoma 53.6%

Clc1ccc(Nc2nc(Nc3ccccc3)nc(Nc3ccc(-c4cc(-c5ccc(Cl)cc5)on4)cc3)n2)cc1
active: NCI-H460 lung 7.19%
inactive: NCI-H23 lung 72.2% | NCI-H322M lung 77.6% | HOP-62 NSCLC 75.6% | NCI-H522 lung 26.2% | A549/ATCC NSCLC 38.9% | 786-0 renal 53.9% | COLO 205 colon 69.8% | DU-145 prostate 32.6% | K-562 leukemia 40.2% | MALME-3M melanoma 64.5% | MDA-MB-231 breast 60.5% | RXF 393 renal 74.6% | SF-268 CNS 61.7% | SF-295 CNS 54% | SF-539 CNS 54.2% | UACC-257 melanoma 70.1% | M14 melanoma 41.4%

O=C1c2[nH]cc(CN[C@@H]3CCCN3)c2C(=O)c2c1c(O)c1ccccc1c2O
inactive: SF-295 CNS 70.5%
active: NCI-H23 lung -53.7% | NCI-H322M lung -95% | HOP-62 NSCLC -100% | NCI-H460 lung -92.6% | NCI-H522 lung -85.1% | A549/ATCC NSCLC -93.1% | 786-0 renal -83.1% | COLO 205 colon -79.8% | DU-145 prostate -98.6% | K-562 leukemia -81.5% | MALME-3M melanoma -51.9% | MDA-MB-231 breast -96.7% | RXF 393 renal -98.2% | SF-268 CNS -88.2% | SF-539 CNS -94.1% | UACC-257 melanoma -64.9% | M14 melanoma -72.8%

Cc1ccc(S(=O)(=O)c2ccc3[nH]c(=O)[nH]c(=O)c3c2)cc1
inactive: NCI-H23 lung 102% | NCI-H322M lung 106% | HOP-62 NSCLC 106% | NCI-H460 lung 114% | NCI-H522 lung 84.9% | A549/ATCC NSCLC 80.7% | 786-0 renal 96.5% | COLO 205 colon 99.3% | DU-145 prostate 107% | K-562 leukemia 87.2% | MALME-3M melanoma 119% | MDA-MB-231 breast 101% | RXF 393 renal 114% | SF-268 CNS 104% | SF-295 CNS 116% | SF-539 CNS 101% | UACC-257 melanoma 91.5% | M14 melanoma 101%

COc1cc(-c2ccc3cc(OC)c(OC)c(OC)c3c2)cc(OC)c1OC
inactive: NCI-H23 lung 65.4% | NCI-H322M lung 78.7% | HOP-62 NSCLC 61.3% | NCI-H460 lung 60.3% | NCI-H522 lung 34% | A549/ATCC NSCLC 50.8% | 786-0 renal 84% | COLO 205 colon 54.7% | DU-145 prostate 95.9% | K-562 leukemia 24.9% | MALME-3M melanoma 68.1% | MDA-MB-231 breast 65.4% | RXF 393 renal 71.4% | SF-268 CNS 77.4% | SF-295 CNS 43.8% | SF-539 CNS 79.3% | UACC-257 melanoma 75.3% | M14 melanoma 51.4%

Nc1nc(N)c(C=Nc2ccc(Br)cc2)c(Nc2ccc(Br)cc2)n1
inactive: NCI-H23 lung 97.9% | NCI-H322M lung 72.9% | HOP-62 NSCLC 98.9% | NCI-H460 lung 95.9% | NCI-H522 lung 86.4% | A549/ATCC NSCLC 77.2% | 786-0 renal 92.9% | COLO 205 colon 117% | DU-145 prostate 107% | K-562 leukemia 92.2% | MALME-3M melanoma 119% | MDA-MB-231 breast 86.1% | RXF 393 renal 78.9% | SF-268 CNS 81% | SF-295 CNS 83.5% | SF-539 CNS 101% | UACC-257 melanoma 83.1% | M14 melanoma 97.2%
